Reference: PubChem BioAssay (NCI)
About 83,000 compounds went through this panel and 20% of them were active in at least one assay; those are over-represented in the sample as a whole.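 96-well plates, one dose, 48 hours. Percent growth reported; active if below 10.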 A number with no mark means an inactive call. The source made the active and inactive calls.

system: KM12 colon; assay: NCI-60 one-dose screen, 48 h (100 = growth as untreated, 0 = no growth, -100 = all killed); details: 10 µM unless noted

Structure (SMILES)	growth
O=C(Nc1ccccc1)Oc1cccc2cccnc12	108%
O=c1[nH]c(-c2ccccn2)nc2sc3c(c12)CCCCCC3	33.6%
CC(=O)N(CC(O)CO)c1c(I)c(C(=O)NCCO)c(I)c(C(=O)NCC(O)CO)c1I (stereo not given)	103%
COc1ccc(-c2nc3sc(C)nn3c2-c2nc3cc(C)c(C)cc3[nH]2)cc1	103%
Cc1ccc(C2SCC(=O)N2NC(=O)c2[nH]c3ccc(F)cc3c2-c2ccccc2)cc1 (stereo not given)	96.1%
CCCCCCCCCCCCSC1=CC(=O)C=CC1=O	48.9%
O=C1/C(=C/c2ccc(Oc3ccccc3)cc2)N=C(c2ccccc2)N1CCc1cccs1	97.6%
COc1ccc(Nc2[nH]n(C3=Nc4ccccc4Sc4ccccc43)c(=O)c2C#N)cc1	43.8%
FC(F)(F)c1cc(CNc2ncc(Br)c(Cl)n2)cc(C(F)(F)F)c1	105%
COc1cc(CNCCCN2C(=O)c3ccc4c5c(ccc(c35)C2=O)C(=O)N(CCCNCc2cc(OC)c(OC)c(OC)c2)C4=O)cc(OC)c1OC	-86.9% (active)
CCCCc1ccc(C(O)(CCN2CC3CCC(CC3)C2)c2ccccc2)cc1 (stereo not given)	93.2%
CC(C)NCC(O)COc1ccc(CCOCC2CC2)cc1 (stereo not given)	113%
Oc1cccc(Nc2nc(-c3ccccn3)cs2)c1	103%
O=C(O)CCN1CCN(c2cccc(Cl)c2)CC1	114%
CCCCC(CCCC)(S(=O)(=O)CC)S(=O)(=O)CC	96.7%
